Assay results from PubChem BioAssay (EPA / NIEHS).
The source made the active and inactive calls. The calls were made as follows: active = hit-call score of the fitted dose curve at least 0.9, where 1 is the maximum; inactive = score below 0.9.

Experiments:
Settings in all cases: mRNA level, 48 h; actives raise or lower the signal
[1] = read-out: Glutathione S-transferase M3 (GSTM3), GSTM3 (gene 2947); test: LTEA_HepaRG_GSTM3: Life Technologies and Expression Analysis (LTEA) Assay for Glutathione S-transferase M3 (GSTM3) using HepaRG (AID 2283501)
Outline: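 Expression of GSTM3 is determined by qRT-PCR in human liver HepaRG cells treated 48 h with an 8-point half-log range from 100 uM in 0.5% DMSO.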

[2] = read-out: Heat shock 70 kDa protein 1 (HSPA1A), gene 3303; test: LTEA_HepaRG_HSPA1A: Life Technologies and Expression Analysis (LTEA) Assay for Heat shock 70 kDa protein 1 (HSPA1A) using HepaRG (AID 2283502)
Outline: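 Cells were plated and cultured for 48 h, then switched to serum-free induction medium. Chemicals were added at eight half-log concentrations up to 100 uM for 48 h. RNA was then isolated and HSPA1A measured by qRT-PCR with bidirectional curve fitting against DMSO.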

[3] = read-out: Hypoxia-inducible factor 1-alpha (Homo sapiens) (UniProt Q16665); test: LTEA_HepaRG_HIF1A: Life Technologies and Expression Analysis (LTEA) Assay for Hypoxia-inducible factor 1 (HIF1A) Trancription factor using HepaRG (AID 2283503)
Outline: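 HIF1A transcript level read by qRT-PCR (ACTB, GAPDH, POLR2A normalization) after 48 h chemical exposure of HepaRG cultures. Eight half-log concentrations, top 100 uM, 0.5% DMSO vehicle, duplicates; bidirectional curve fit against DMSO baseline.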

[4] = read-out: 3-Hydroxy-3-Methylglutaryl-CoA Synthase 2 (HMGCS2), HMGCS2 (gene 3158); test: LTEA_HepaRG_HMGCS2: Life Technologies and Expression Analysis (LTEA) Assay for 3-Hydroxy-3-Methylglutaryl-CoA Synthase 2 (HMGCS2) using HepaRG (AID 2283504)
Outline: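 This steatosis marker was read as HMGCS2 mRNA change in HepaRG cells treated 48 h with up to 100 uM chemical. Normalisation used housekeeping genes; activity in either direction was fitted relative to 0.5% DMSO vehicle.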

HGF (gene 3082) = test: LTEA_HepaRG_HGF: Life Technologies and Expression Analysis (LTEA) Assay for Hepatocyte Growth Facto (HGF) using HepaRG (AID 2283505)
Outline: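 Using HepaRG monolayers kept in 0.5% DMSO, chemicals were tested in duplicate over eight half-log concentrations from 100 uM for 48 h. Endpoint: HGF mRNA change relative to DMSO, normalized to ACTB/GAPDH/POLR2A.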

[5] = read-out: Insulin Like Growth Factor 1 (IGF1), IGF1 (gene 3479); test: LTEA_HepaRG_IGF1: Life Technologies and Expression Analysis (LTEA) Assay for Insulin Like Growth Factor 1 (IGF1) using HepaRG (AID 2283506)
Outline: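 Cells are thawed, plated and cultured 48 h, then exposed in duplicate to chemical (highest 100 uM, half-log steps, 0.5% DMSO) for another 48 h. Total RNA is analysed by Fluidigm qRT-PCR for IGF1 expression relative to vehicle.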

[6] = read-out: Intercellular Adhesion Molecule 1 (ICAM1), ICAM1 (gene 3383); test: LTEA_HepaRG_ICAM1: Life Technologies and Expression Analysis (LTEA) Assay for Intercellular Adhesion Molecule 1 (ICAM1) using HepaRG (AID 2283507)
Outline: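 Using the human liver line HepaRG, compounds are tested in duplicate over 48 h at concentrations up to 100 uM. Expression is determined by TaqMan qRT-PCR, normalized to endogenous controls, and analysed relative to 0.5% DMSO vehicle.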

[7] = read-out: Insulin-like growth factor-binding protein 1 (IGFBP1), IGFBP1 (gene 3484); test: LTEA_HepaRG_IGFBP1: Life Technologies and Expression Analysis (LTEA) Assay for Insulin-like growth factor-binding protein 1 (IGFBP1) using HepaRG (AID 2283508)
Outline: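 HepaRG, 48 h, 8 conc. (max 100 uM, half-log), duplicates, 0.5% DMSO. Readout: TaqMan qRT-PCR, ACTB/GAPDH/POLR2A normalisation. Fit: bidirectional vs DMSO.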

[8] = read-out: Interleukin 6 (IL6), IL6 (gene 3569); test: LTEA_HepaRG_IL6: Life Technologies and Expression Analysis (LTEA) Assay for Interleukin 6 (IL6) using HepaRG (AID 2283509)
Outline: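 Changes in IL6 mRNA, up or down relative to 0.5% DMSO controls, were derived from concentration-response curves in human HepaRG cells treated for 48 h at up to 100 uM, with ACTB, GAPDH and POLR2A as normalizers.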

[9] = read-out: Potassium channel subfamily K member 1 (KCNK1), KCNK1 (gene 3775); test: LTEA_HepaRG_KCNK1: Life Technologies and Expression Analysis (LTEA) Assay for Potassium channel subfamily K member 1 (KCNK1) using HepaRG (AID 2283511)
Outline: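 Human HepaRG cultures receive test chemicals for 48 h in 0.5% DMSO, top concentration 100 uM with half-log dilutions. Induction or suppression of KCNK1 mRNA relative to DMSO is derived by bidirectional fitting of qRT-PCR data.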

[10] = read-out: Keratin 19 (KRT19), KRT19 (gene 3880); test: LTEA_HepaRG_KRT19: Life Technologies and Expression Analysis (LTEA) Assay for Keratin 19 (KRT19) using HepaRG (AID 2283512)
Outline: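 Readout is qRT-PCR of KRT19 mRNA, normalized to ACTB, GAPDH and POLR2A, from HepaRG cells treated 48 h with eight-point half-log dilutions topping at 100 uM. Activity in either direction is scored relative to 0.5% DMSO vehicle.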

[11] = read-out: JUN Transcription Factor, JUN (gene 3725); test: LTEA_HepaRG_JUN: Life Technologies and Expression Analysis (LTEA) Assay for JUN Transcription Factor using HepaRG (AID 2283513)
Outline: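 Read-out is JUN transcript level by TaqMan qRT-PCR, normalized to ACTB, GAPDH and POLR2A, after 48 h chemical treatment of HepaRG cells. Concentration-response spanned eight half-log points up to 100 uM in 0.5% DMSO.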

[12] = read-out: Lipase C (LIPC), LIPC (gene 3990); test: LTEA_HepaRG_LIPC: Life Technologies and Expression Analysis (LTEA) Assay for Lipase C (LIPC) using HepaRG (AID 2283514)
Outline: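 In this multiplexed gene-expression screen, human HepaRG cultures received test chemicals for 48 h across eight concentrations with 100 uM highest, in duplicate. Values reflect LIPC mRNA induction or suppression versus DMSO vehicle, from normalized qRT-PCR.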

[13] = read-out: Lipoprotein lipase (LPL), LPL (gene 4023); test: LTEA_HepaRG_LPL: Life Technologies and Expression Analysis (LTEA) Assay for Lipoprotein lipase (LPL) using HepaRG (AID 2283515)
Outline: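 Concentration-response testing used half-log steps from 100 uM in 0.5% DMSO on human HepaRG cells, 48 h, duplicate wells. Phenobarbital 1 mM served as induction control; LPL mRNA was normalized to ACTB, GAPDH, POLR2A.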

[14] = read-out: MicroRNA 122 (MIR122), gene 406906; test: LTEA_HepaRG_MIR122: Life Technologies and Expression Analysis (LTEA) Assay for MicroRNA 122 (MIR122) using HepaRG (AID 2283516); also: the transcript read is the microRNA miR-122
Outline: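 Human liver HepaRG cultures receive test chemicals for 48 h at eight half-log concentrations from 100 uM. Expression is quantified by qRT-PCR with ACTB/GAPDH/POLR2A normalization and fitted bidirectionally against 0.5% DMSO.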

[15] = read-out: matrix metalloproteinase-10 (MMP10), MMP10 (gene 4319); test: LTEA_HepaRG_MMP10: Life Technologies and Expression Analysis (LTEA) Assay for matrix metalloproteinase-10 (MMP10) using HepaRG (AID 2283517)
Outline: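 In differentiated HepaRG cultures kept in 0.5% DMSO, test chemicals act for 48 h over an eight-point range with a top dose of 100 uM. Expression is then quantified by TaqMan RT-PCR against ACTB, GAPDH and POLR2A.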

MYC, MYC (gene 4609) = test: LTEA_HepaRG_MYC: Life Technologies and Expression Analysis (LTEA) Assay for MYC using HepaRG (AID 2283518)
Outline: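 Expression changes were scored by TaqMan qRT-PCR with ACTB, GAPDH and POLR2A normalization. Cultures in serum-free induction medium received duplicate 8-point concentration series, highest 100 uM, for 48 h; DMSO (0.5%) served as baseline.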

[16] = read-out: Paternally Expressed 10 (PEG10), PEG10 (gene 23089); test: LTEA_HepaRG_PEG10: Life Technologies and Expression Analysis (LTEA) Assay for Paternally Expressed 10 (PEG10) using HepaRG (AID 2283520)
Outline: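 Human HepaRG cultures are dosed for 48 h across an eight-point half-log series starting at 100 uM, with 0.5% DMSO as vehicle and baseline. Gain or loss of PEG10 transcript is measured by qRT-PCR and fitted in both directions.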

[17] = read-out: Interleukin 6 Receptor (IL6R), IL6R (gene 3570); test: LTEA_HepaRG_IL6R: Life Technologies and Expression Analysis (LTEA) Assay for Interleukin 6 Receptor (IL6R) using HepaRG (AID 2283510)
Outline: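 Cells were thawed, plated and cultured 48 h, then medium was changed to serum-free induction medium. Chemicals were added in duplicate (100 uM top, half-log steps, 0.5% DMSO) for 48 h. Lysates were analyzed by qRT-PCR for IL6R expression.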

[18] = read-out: matrix metalloproteinase-3 (MMP3), MMP3 (gene 4314); test: LTEA_HepaRG_MMP3: Life Technologies and Expression Analysis (LTEA) Assay for matrix metalloproteinase-3 (MMP3) using HepaRG (AID 2283519)
Outline: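 Human liver HepaRG cultures received chemicals (top concentration 100 uM, 0.5% DMSO) for 48 h in duplicate. MMP3 mRNA induction or loss was then assessed via TaqMan qRT-PCR with housekeeping-gene normalisation.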

Measured: outcome

Hypoxia-inducible factor 1-alpha (Homo sapiens), sequence (Q16665 whole entry, looked up): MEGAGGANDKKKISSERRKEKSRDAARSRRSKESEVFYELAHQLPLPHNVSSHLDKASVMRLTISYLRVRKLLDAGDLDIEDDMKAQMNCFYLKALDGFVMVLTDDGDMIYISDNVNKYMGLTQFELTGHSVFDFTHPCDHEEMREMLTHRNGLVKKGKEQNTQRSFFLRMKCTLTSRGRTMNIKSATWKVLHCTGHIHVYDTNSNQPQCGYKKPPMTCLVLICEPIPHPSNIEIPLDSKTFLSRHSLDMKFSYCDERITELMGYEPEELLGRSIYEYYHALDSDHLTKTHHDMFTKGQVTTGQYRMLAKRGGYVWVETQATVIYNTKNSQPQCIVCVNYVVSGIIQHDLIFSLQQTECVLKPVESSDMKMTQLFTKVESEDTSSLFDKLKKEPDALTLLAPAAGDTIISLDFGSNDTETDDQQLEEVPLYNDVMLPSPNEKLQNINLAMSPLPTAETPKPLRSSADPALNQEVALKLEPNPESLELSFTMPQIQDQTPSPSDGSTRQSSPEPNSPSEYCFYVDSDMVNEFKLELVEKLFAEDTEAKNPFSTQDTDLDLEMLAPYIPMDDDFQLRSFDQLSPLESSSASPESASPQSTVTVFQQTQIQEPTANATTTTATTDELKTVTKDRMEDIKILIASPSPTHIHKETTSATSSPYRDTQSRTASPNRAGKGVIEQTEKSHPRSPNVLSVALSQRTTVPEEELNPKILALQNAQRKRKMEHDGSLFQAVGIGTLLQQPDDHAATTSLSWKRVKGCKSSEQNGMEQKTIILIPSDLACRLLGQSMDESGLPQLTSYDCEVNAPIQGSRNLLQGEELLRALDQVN

O=[N+]([O-])C(Br)(CO)CO
not listed: [17] | [18]
inactive: all other assays above

Nc1ccc(Cc2ccc(N)cc2)cc1
not listed: [18]
inactive: all other assays above

Nc1cc(Cl)cc(C(=O)O)c1Cl
not listed: [17]
inactive: all other assays above
